Data from ChEMBL document CHEMBL4513160, “CO-ADD screening of MMV (CH) - Small Polar Library”.
The whole screen tested about 23,000 compounds, of which about 30 (0.1%) showed an effect of 50% or more. The full list was thinned out, with strong results kept by preference. Results with a measured potency or affinity are listed apart.

Each compound was assayed on Pseudomonas aeruginosa. Details: Concentration 300 ug.mL-1; ASSAY_TEST Inhibition of Bacterial Growth; detection method Absorption (OD600); MEDIA CAMHB; plate type 384well; NBS; CORNING #3640; time 18 hr.
For `CSCc1noc(CN2CCC(=O)NCC2C)n1` (stereo not given), the Inhibition was 2.5%.
Work on `CCc1n[nH]c(=O)n1CC` yielded an Inhibition of 16.77%.
`O=C1C=CC(=O)N1C1CCCCC1` showed an Inhibition of 14.45%.
With `O=C(c1cc(F)ccc1Br)N1CCNCC1` the Inhibition was -21.94%.
For `CNCc1ncc(C)c(OC)c1C`, the Inhibition was 22.51%.
Compound `CC(=O)NCc1ccc(C(=O)CSc2ccccn2)s1` has an Inhibition of 23.63%.
Compound `CN(Cc1cccc(C#N)c1)C(=O)C1CC1` has an Inhibition of 11.31%.
For `CN(C)S(=O)(=O)NCc1ccc(Cn2ccnc2)cc1`, the Inhibition was -10.43%.
`NC(=O)CCNCc1ccc(Cl)c2cccnc12` gave an Inhibition of 17.51%.
`OCc1cccc2ncccc12` was tested, and the Inhibition was -43.09%.
Work on `NC(=O)C1(NCc2ccc(Br)c3cccnc23)CC1` yielded an Inhibition of 4.47%.
For `CC(=O)NCCCNCc1ccc(Br)c2cccnc12`, the Inhibition was 29.22%.
`O=C(c1nnsc1-c1ccc(Cl)cc1)N1CCSCC1` was tested, and the Inhibition was -1.35%.
Work on `CN(C)CCCC(=O)N1CCCC(CO)(CC2CC2)C1` (stereo not given) yielded an Inhibition of -1.87%.
`CC1CCN(C(=O)CCN2C[C@H](C3CC3)[C@@H](N)C2)CC1` was tested, and the Inhibition was 0.49%.
Compound `OC(CN1CCn2ccnc2C1)c1ccc(Cl)cc1` (stereo not given) has an Inhibition of -6.36%.
Work on `CSCCC(O)C(=O)NCCc1scnc1C` (stereo not given) yielded an Inhibition of -25.65%.
Work on `COCCN(Cc1ccccn1)C(=O)CC1CCNC1` (stereo not given) yielded an Inhibition of -0.17%.
`CN1CCOC[C@H]2CCN(C(=O)c3cccs3)C[C@H]21` gave an Inhibition of -22.95%.
For `CNC(=O)C(C)Sc1nccn1-c1ccc(OC)cc1` (stereo not given), the Inhibition was 17.22%.
With `N#Cc1cccc(CN2CCCC(O)C2)c1` (stereo not given) the Inhibition was 9.18%.
`CN(CCNC(=O)c1cnc[nH]1)Cc1ccc(F)cc1` showed an Inhibition of 37.03%.
In the case of `CNC1(C(=O)OC)CCCCC1`, the Inhibition is reported as -2.18%.
With `Cc1cc(NC(=O)CSCC(=O)N2CCC2)no1` the Inhibition was 7.6%.
For `CCOC(=O)c1nc(C)n(C)n1`, the Inhibition was 10.82%.
`c1cc2c(cc1CNc1nnc(C3CC3)o1)OCCO2` showed an Inhibition of -5.88%.
Work on `O=C(CCCc1cn[nH]c1)N1CCc2ccccc2C1` yielded an Inhibition of 6.06%.
In the case of `CCCC(C)NC(=O)c1coc(C)n1` (stereo not given), the Inhibition is reported as -6.54%.
Compound `CCN(CC(C)C#N)C(=O)c1ccc(Br)o1` (stereo not given) has an Inhibition of -3.61%.
For `COC(=O)[C@@H]1CCN[C@@H]1C(C)C`, the Inhibition was 12.69%.
`C1CN(C2CCN(c3nnc(C4CC4)o3)CC2)CCS1` gave an Inhibition of 8.74%.
`C=C(C)CNC(=O)Nc1cccc(N2CCNC2=O)c1` was tested, and the Inhibition was -38.18%.
With `CCc1ccc(CN(CCO)Cc2nccn2C)nc1` the Inhibition was -17.17%.
`Clc1ccc(-c2noc(CN3CCCNCC3)n2)cc1` was tested, and the Inhibition was 46.35%.
Work on `NC(=O)c1cc(N2CCCC2)ccn1` yielded an Inhibition of -17.78%.
In the case of `Fc1ccc2[nH]cnc2c1`, the Inhibition is reported as 26.41%.
`CNCCC1CCCO1` (stereo not given) was tested, and the Inhibition was 6.91%.
Work on `CNC1CC(=O)N(Cc2ccccc2)C1=O` (stereo not given) yielded an Inhibition of -1.73%.
`CC1(C)C[S+]([O-])CCN1C(=O)c1cccc(F)c1Cl` (stereo not given) gave an Inhibition of 17.16%.
`CCN(CC)C(=O)[C@@H]1C[C@@H](N)CN1C(=O)CS(C)(=O)=O` gave an Inhibition of 7.51%.
With `Nc1ncn(S(=O)(=O)c2ccccc2)n1` the Inhibition was -6.3%.
`Cc1n[nH]cc1CNCc1ccc(-n2ccnc2)nc1` was tested, and the Inhibition was 0.04%.
In the case of `O=C(CC1CCCN1)c1ccco1` (stereo not given), the Inhibition is reported as 24.64%.
`CC(O)C(=O)NC(N)=O` (stereo not given) showed an Inhibition of 10.69%.
`O=c1ccoc2ccc(F)cc12` gave an Inhibition of 24.86%.
`CCCn1cnnc1CNCC(=O)Nc1cnccn1` gave an Inhibition of 7.89%.
For `CNC(=O)NC(=O)C(C)N1CCN(c2nccs2)CC1` (stereo not given), the Inhibition was 0.51%.
Work on `CCCc1nnc(N2CCC3(CC2)OCC(C)O3)s1` (stereo not given) yielded an Inhibition of -23.27%.
Work on `CC(C)NC(=O)c1cn(Cc2ccc(Cl)cc2)nn1` yielded an Inhibition of 37.8%.
In the case of `CCOC(=O)CNC(=O)N1CCn2cccc2C1C` (stereo not given), the Inhibition is reported as -25.66%.
`O=C(Cc1ccsc1)N[C@@H]1CCOC[C@H]1OCCO` showed an Inhibition of 1.98%.
`c1ccc(C2=NN=C(NC3CC3)SC2)cc1` was tested, and the Inhibition was 6.85%.
Compound `O=C(Cc1cccc(O)c1)NCCn1cc(Cl)cn1` has an Inhibition of -17.42%.
Compound `COc1cc(C(=O)N[C@@H]2CC[C@@H](N)C2)ccc1F` has an Inhibition of 12.15%.
`N[C@@H]1CCOc2c(F)ccc(F)c21` was tested, and the Inhibition was 32.11%.
In the case of `CC(Sc1ccccc1Cl)C(=O)NCC(=O)N(C)C` (stereo not given), the Inhibition is reported as 4.5%.
In the case of `CCC(c1ccc(F)cc1)N1CC[S+]([O-])CC1` (stereo not given), the Inhibition is reported as 11.41%.
In the case of `NS(=O)(=O)N(Cc1cccnc1)Cc1ccco1`, the Inhibition is reported as 8.52%.
Compound `COCCNCC(=O)Nc1cccc(CSC)c1` has an Inhibition of 7.12%.
In the case of `CCn1nc(C)c(CN2CCCCC(N)C2)c1C` (stereo not given), the Inhibition is reported as 14.9%.
With `O=C(CCN1CCC(CO)CC1)Nc1ccccc1F` the Inhibition was 3.62%.
`Cc1noc(CN2CCN(S(C)(=O)=O)CC2)n1` gave an Inhibition of -16.86%.
`CCS(=O)(=O)c1cncnc1N` was tested, and the Inhibition was 19.95%.
Compound `Cc1noc(C)c1CCC(=O)NC(C)c1ccccn1` (stereo not given) has an Inhibition of -45.2%.
`Cc1cc(C)cc(N2CCNCC2=O)c1` gave an Inhibition of 2.16%.
For `NC(=O)C1=NOC(CNCc2ccccc2Cl)C1` (stereo not given), the Inhibition was 23%.
Compound `Cc1cc(C(=O)N[C@@H]2CCOC[C@H]2O)sc1C` has an Inhibition of 10.73%.
`COc1ccc2[nH]c(CCCN)nc2c1` was tested, and the Inhibition was 28.12%.
`N[C@H]1CCCNC1=O` gave an Inhibition of 19.57%.
Compound `CCc1nc(CNC(=O)C2CCCO2)cs1` (stereo not given) has an Inhibition of 6.65%.
Work on `CCS(=O)(=O)NC1CCN(C(=O)c2cccc(F)c2)C1` (stereo not given) yielded an Inhibition of 13%.
`Cc1noc(CN(C)CCC2CCOCC2)n1` was tested, and the Inhibition was -10.62%.
With `O=C(NCc1ccc2c(c1)OCCCO2)c1cscn1` the Inhibition was 14.64%.
`NC1CC(=O)Nc2ccccc21` (stereo not given) gave an Inhibition of 18.18%.
Work on `CC(C)C[C@@H](N)C(=O)NCc1ccc2nsnc2c1` yielded an Inhibition of 6.42%.
`CC(C)C(=O)NC1CCCNC1` (stereo not given) gave an Inhibition of -0.49%.
Work on `N#Cc1ccc(NCc2ccccc2F)nc1` yielded an Inhibition of 16.68%.
`Cn1cnnc1CCNC(=O)c1cc(Cl)c(Cl)n1C` gave an Inhibition of 15.17%.
`COCCC(=O)c1ccc(F)cc1` gave an Inhibition of 19.26%.
`CCN1CCCC1CNC(=O)c1c[nH]nn1` (stereo not given) showed an Inhibition of 16.01%.
For `Cc1cc(C)cc(NC(=O)CNCCCO)c1`, the Inhibition was 5.1%.
Work on `NC1CCCc2c(F)cccc21` (stereo not given) yielded an Inhibition of 23.88%.
For `Fc1ccc2nc(N3CCCNCC3)oc2c1F`, the Inhibition was 33.45%.
`Cc1n[nH]c(C)c1NC(=O)C(C)CN` (stereo not given) gave an Inhibition of 18.11%.
Work on `CN(Cc1ccc2c(c1)OCO2)C(=O)c1cncs1` yielded an Inhibition of 25.32%.
